Screening data (PubChem BioAssay)
p53 reactivation: mutant p53 re-activation in reporter cells; H1299 p53-A138V BP100-luciferase reporter, luminescence, 24 h; Potency, µM (highest dose often 92.2 µM), usual class: activators; 0.063% of 320,000 active; AID 504706; note: nearly all actives have a fitted effect of over 45% in size
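p53-null H1299 cells stably carrying temperature-sensitive p53-A138V and a BP100-luciferase reporter were pinned with compounds (4-point, 1:5 series) and held 24 hrs at 37 deg C. Luminescence was read 10 min after detection reagent.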
SMN2 splice enh: enhancers of SMN2 splice variant expression | 2.8% of 210,000 active | Potency, µM (doses to about 46.1 µM), usual class: activators | AID 1458 | HEK293 SMN2-luciferase splicing reporter, luminescence, 30-36 h; note: nearly all actives have a fitted effect of over 55% in size
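HEK293 cells carry an SMN2 […]–luciferase reporter in which exon 7 inclusion puts luciferase in frame. Cells were plated 10-12 h before compound addition, then incubated 30-36 h at 37C. ONE-Glo luminescence was read; sodium butyrate at 4.5 mM final served as control.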
ELG1 genotoxic: genotoxicity induction in ELG1-luciferase HEK293T cells. HEK293T ELG1-luciferase reporter, luminescence, 16 h. Potency, µM (highest dose often 46 µM), most hits filed as activators. 1.3% of 330,000 active; note: nearly all actives have a fitted effect of over 60% in size
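After overnight (16 hr) compound treatment at 37 °C, ELG1-luciferase HEK293T cells were lysed with ONE-Glo; luminescence quantified 30 min later at room temperature.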
NPC1 promoter act: activates the NPC1 promoter | Huh7 NPC1 promoter luciferase reporter, 24 h | Potency, µM (top dose mostly 9.22 µM), hits mostly activators | 2.4% of 320,000 active | AID 485313; note: nearly all actives have a fitted effect of over 60% in size
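Compounds in DMSO were transferred onto Huh7 NPC1-luciferase reporter cells pre-incubated 2 h; after 24 h at 37 °C, Amplite reagent was dispensed and luminescence recorded 10 min later.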
Rab9 promoter act: activators of Rab9 promoter | Huh7 Rab9 promoter-luciferase reporter, luminescence, 24 h | Potency, µM (top dose mostly 9.22 µM), usual class: activators | 2.8% of 320,000 active | AID 485297; note: nearly all actives have a fitted effect of over 60% in size
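Rab9 promoter-driven luciferase in stably transfected Huh7 cells; 1500 cells/well rested 2 h, exposed to compound in DMSO for 24 h at 37 °C, 5% CO2. Luminescence read 10 min after adding luciferase reagent at ambient temperature.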
FLuc counter: counter-screen for miR-21 project: firefly luciferase inhibitors or activators | P08659 | purified FLuc, Km substrates, luminescence inhibition | Potency, µM (titrated, usually from 57.5 µM), usual class: inhibitors | 6.9% of 360,000 active | AID 588342; note: nearly all actives have a fitted effect of over 55% in size
Target sequence (P08659 whole entry, looked up): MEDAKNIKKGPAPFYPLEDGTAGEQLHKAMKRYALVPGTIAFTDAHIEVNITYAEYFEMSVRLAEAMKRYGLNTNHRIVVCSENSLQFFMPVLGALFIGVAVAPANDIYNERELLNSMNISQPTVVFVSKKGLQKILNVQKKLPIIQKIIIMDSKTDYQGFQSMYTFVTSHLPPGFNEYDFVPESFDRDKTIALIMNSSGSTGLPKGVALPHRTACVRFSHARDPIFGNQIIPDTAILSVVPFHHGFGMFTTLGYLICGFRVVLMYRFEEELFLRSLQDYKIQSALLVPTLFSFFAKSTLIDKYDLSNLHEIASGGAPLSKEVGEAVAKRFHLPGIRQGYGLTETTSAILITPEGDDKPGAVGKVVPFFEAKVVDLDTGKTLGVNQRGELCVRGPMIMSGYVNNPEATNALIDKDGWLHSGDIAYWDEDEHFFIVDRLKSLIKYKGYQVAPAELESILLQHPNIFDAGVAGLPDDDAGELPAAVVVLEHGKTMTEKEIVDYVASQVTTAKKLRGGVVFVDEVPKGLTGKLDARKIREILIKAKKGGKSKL
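Purified P. pyralis luciferase (10nM final) with 10uM D-luciferin and 10uM ATP (Km levels) in 50mM Tris acetate pH 7.5, 10mM Mg acetate, 0.01% Tween-20, 0.05% BSA; qHTS 6-point titration, ~60 µM downward; luminescence read.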
A number is an active result; n = inactive; u = inconclusive; x = no result shown; [ ] = dose if it differs, or a comment. The list is not random: actives were taken first. Their share in the collection is about 7.3%. Calls come from the whole dose curve; as a rule, active = well fitted curve in the direction sought with a large enough effect; inconclusive = small, poorly fitted or top-dose-only effect, or another doubt; inactive = no such curve, though single readings can be large; an effect the other way counts as inactive or inconclusive.

SMILES	p53 reactivation	SMN2 splice enh	ELG1 genotoxic	NPC1 promoter act	Rab9 promoter act	FLuc counter
Nc1cccc(C(=O)Nc2ccc3nc(-c4cccnc4)[nH]c3c2)c1	n	n	n	n	n	u
CCOc1ccc(-c2nnn(CCC(=O)O)n2)cc1OC	n	n	n	n	n	n
Cn1nnc(NC(=O)c2cccc(OCc3ccccc3)c2)n1	n	u	n	n	n	n
CCCCC/C=C\C/C=C\C[C@H](O)/C=C/C=C\CCCC(=O)O	x	n	x	x	x	x
Cc1ccccc1NC(=O)c1c(NC(=O)c2ccncc2)sc2c1CCC(C(C)(C)C)C2 (configuration not stated)	x	n	x	x	x	u
COc1ccc(C(=O)Nc2cc(OC)c(Cl)cc2OC)cc1	n	n	n	n	n	21.3µM
COc1ccc(C(=O)Nc2ccc(-c3nc4cc(C)ccc4o3)c(O)c2)cc1	x	n	x	x	x	n
CC(=O)N1C2(C=CC1(C)C(=O)NCc1cc(F)cc(C(F)(F)F)c1)CCCCC2 (configuration not stated)	x	n	x	x	x	x
COc1ccc(/C=C2\N=C(c3ccccc3Cl)NC2=O)cc1	n	x	n	n	n	1.69µM
CCOc1ccccc1CNC(=O)c1cc(-c2ccc(Cl)s2)nc2ccccc12	x	n	x	x	x	n
CC(Cc1ccccc1)C(=O)NCCc1c[nH]c2ccccc12 (configuration not stated)	x	n	x	x	x	x
O=C(Nc1ccc(C(F)(F)F)cc1)c1ccccc1	n	x	n	2.82µM	2.51µM	u
CSc1nc(C(C)C)ccc1CNC(=O)CC(C)c1ccccc1 (configuration not stated)	n	x	n	n	n	n
Cc1ccc(Nc2nc(-c3ccccc3)c(CC(=O)O)s2)cc1	n	n	u	n	n	13µM
Cc1cc(=O)n2[nH]c(-c3ccc(Cl)cc3)cc2n1	u	14µM	n	u	3.5µM	12µM
O=C(Nc1c(C(=O)Nc2cccc(F)c2)oc2ccccc12)c1ccc2c(c1)OCO2	n	n	u	n	n	8.5µM
CCOc1ccc(C(=O)NCCN(C)C)cc1	n	n	n	n	n	n[2.3 µM]
COc1ccc(N2CCN(C(=O)c3nc(-c4ccc(Cl)cc4)n4c3CCCCC4)CC2)cc1	x	x	x	x	x	n
CN(C(=S)NC(=O)Cc1ccccc1)c1ccccc1	n	n	n	n	n	u
FC(F)(F)Oc1ccc(Nc2nc3ccccc3o2)cc1	n	u	u	2.5µM	u	8.5µM
O=C(CC1N=C2c3ccccc3N=C(SCc3ccccc3Cl)N2C1=O)NCc1cccs1 (configuration not stated)	x	x	x	x	x	n
COc1ccc(/C=N/c2c(-c3ccco3)nc3ccccn23)cc1OC	n	n	n	u	u	0.43µM
O=C(NOCc1ccccc1)c1ccc([N+](=O)[O-])cc1	x	x	u	u	1.26µM	3.79µM
C=CCn1c(=S)[nH]c2nc3c(cc2c1=O)CCCC3	u	n	16µM	n	n	n
Cc1cc(C(=O)Nc2ccc(C(C)C)cc2)c2c(C)nn(-c3ccccc3)c2n1	x	x	x	x	x	n
SMILES	p53 reactivation	SMN2 splice enh	ELG1 genotoxic	NPC1 promoter act	Rab9 promoter act	FLuc counter
COC1=C/C(=C/c2c(N)n3nc(-c4ccc(C)cc4)sc3nc2=O)C=CC1=O	n	u	u	n	n	15µM
COc1ccc(C2C(C(=O)Nc3cccnc3)=C(C)Nc3nc(-c4ccccc4)nn32)cc1OC (configuration not stated)	x	n	x	x	x	n
CCN1CCN(CCCNC(=O)c2cc3c(s2)-c2ccccc2OC3)CC1	n	n	n	n	n	n
O=C(NNc1nc2c(F)cccc2s1)c1cc(=O)c2ccccc2o1	u	x	u	u	u	5.4µM
CCS(=O)(=O)c1nn2c(N)c(/C=C3/C=CC(=O)C(OC)=C3)c(=O)nc2s1	n	n[1.84 µM]	n	n	n	u
COc1cc(Nc2nc(SCc3cccc(Cl)c3)nc3ccccc23)cc(OC)c1	x	x	x	x	x	n
N#C/C(=C\c1ccc[nH]1)C(=O)c1ccccc1	n	x	n	n	n	16.9µM
CCCN(CCC)c1nn2c(=O)c(C(=O)NCc3cccc(OC)c3)cnc2s1	x	x	x	x	x	n
Cc1nc(Nc2ccc(Cl)cc2)c2oc3ccccc3c2n1	n	x	n	n	n	n
COc1ccc(NC(=O)c2ccc(COc3ccc(C)cc3)o2)cc1	n	x	n	n	n	10.7µM
O=C(NCCn1cc(SCC(=O)N2CCOCC2)c2ccccc21)c1ccccc1	n	n	n	n	n	n
COc1cccc(/C=N/NC(=O)CNC(=O)c2cccnc2)c1O	n	x	n	n	n	n
O=C(Nc1ccc(N2CCOCC2)c(Cl)c1)c1cccc(F)c1	u	10µM	2.31µM	1.12µM	1.58µM	4.26µM
Fc1ccccc1Nc1nc2ccccc2o1	x	x	2.1µM	0.71µM	0.4µM	1.5µM
c1ccc(-c2noc(C3CCCCC3)n2)nc1	u	11.2µM	6.51µM	u	2.82µM	10.7µM
CCCCCCCCCCCCCc1ccco1	x	n	x	x	x	x
CCOC(=O)Cc1cc(=O)n(-c2nc3ccccc3s2)[nH]1	n	n	n	n	n	23.9µM
Cc1ccc(Nc2ncccc2C(N)=O)cc1[N+](=O)[O-]	u	14.1µM	u	u	3.55µM	12µM
O=C(NNC(=O)c1ccc(NC(=O)c2ccccc2)cc1)Nc1ccccc1	n	n	n	n	n	n
CCCn1c(/N=C/c2ccccc2O)nc2ccccc21	n	n	n	n	n	n
COc1cccc(Nc2ncnc3c2cnn3-c2cccc(C)c2)c1	u	n	n	u	u	17µM
Cc1ccc(C(=O)NCC(=O)OCC(=O)Nc2cc(S(=O)(=O)N3CCOCC3)ccc2C)cc1	n	x	n	n	n	u
CN(C)S(=O)(=O)N1CCC(Oc2cccc(C(=O)NC3CCCCCC3)c2)CC1	n	x	n	n	n	n
O=C(NCCC1=CCCCC1)c1ccc(CN2CCOCC2)cc1	u	12.6µM	u	2.82µM	1.41µM	23.9µM
CCOc1ccc(C(=O)Nc2nnc(NC(=S)Nc3ccccc3)s2)cc1	n	n	n	n	n	u
SMILES	p53 reactivation	SMN2 splice enh	ELG1 genotoxic	NPC1 promoter act	Rab9 promoter act	FLuc counter
CCCc1cc(C(=O)Nc2cccc(C(C)=O)c2)no1	u	n	u	3.16µM	u	u
CCNC(=O)Nc1nc2ccccc2s1	n	14.1µM	u	3.98µM	u	23.9µM
CC(C)CCn1cnc2c(sc3nc4c(cc32)CSC(C)(C)C4)c1=O	u	n	u	1µM	0.63µM	0.6µM
CC1CCN(C(=O)Cn2nnc(-c3cccs3)n2)CC1	n	x	u	3.5µM	2.2µM	u
CCC(C(=O)Nc1nc(C)c(C)s1)c1ccccc1 (configuration not stated)	n	x	n	n	n	u
O=C(NCc1ccncc1)C(=O)Nc1nc2ccccc2s1	n	x	n	n	n	15.1µM
Cn1ccnc1SCC(=O)NC1CCCC1	n	x	n	n	n	n
COCCn1c(=O)cnc2cnc(OCc3ccccc3)nc21	x	n	x	x	x	x
